Here are results for 10 compounds from PubChem BioAssay (NCI).

The panel holds about 79,000 compounds, 15% with a hit somewhere; the sample as a whole holds those more often. Unmarked numbers belong to inactive results. Calls of active or inactive are those of the source. Cut-off read from the data, not from the text of the source: active = growth inhibition above about 70%; inactive = the rest.

The nature of assay [1]: NCI Yeast Anticancer Drug Screen. Data for the rad50 strain (AID 155).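 Note: 0% = growth of vehicle-only cultures of the same strain.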 To be noted: S. cerevisiae rad50 strain growth inhibition, active compounds read high. In a few lines: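 Genetically altered yeast (DNA repair pathway); compound treatment; growth inhibition vs vehicle ctrl.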
The nature of assay [2]: NCI Yeast Anticancer Drug Screen. Data for the mec2-1 strain (AID 157). To be noted: S. cerevisiae mec2-1 strain, active compounds read high. The procedure, abridged:
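Vehicle-treated cultures served as reference for growth inhibition of compound-exposed mec2-1 yeast.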

Assay [3] in a line: NCI Yeast Anticancer Drug Screen. Data for the sgs1 mgt1 strain (AID 161).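 Note: 0% = growth of cultures given vehicle only.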 To be noted: S. cerevisiae sgs1 mgt1 strain, active compounds read high. In a few lines: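 Genetically altered yeast, compound exposure, growth inhibition relative to vehicle.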
Assay [4] is described as follows: NCI Yeast Anticancer Drug Screen. Data for the cln2 rad14 strain (AID 165).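 Note: 0% = growth equal to vehicle treated cultures.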 To be noted: S. cerevisiae cln2 rad14 strain, active compounds read high. In a few lines:
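Each compound was tested on cln2 rad14 yeast. Inhibition of growth was calculated against vehicle-exposed controls.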

A short description of assay [5]: NCI Yeast Anticancer Drug Screen. Data for the bub3 strain (AID 167). To be noted: S. cerevisiae bub3 mutant strain, active compounds read high. The procedure, abridged: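 Yeast carrying a defined mutation is treated with each compound, and growth is compared with that of vehicle-exposed cells to give inhibition.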
The nature of assay [6]: NCI Yeast Anticancer Drug Screen. Data for the mlh1 rad18 strain (AID 175). To be noted: S. cerevisiae mlh1 rad18 strain growth inhibition, active compounds read high. The procedure, abridged:
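Vehicle-treated cultures served as the reference for growth inhibition in a yeast strain carrying DNA damage repair alterations exposed to each compound.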

Where [7] appears, read: at 5.0 µM (retest, dose inferred, filed as 0.5).
Setting [8] is: at 50.0 µM (retest, dose inferred, filed as 5.0).

As to `N#CC=Cc1ccc([N+](=O)[O-])s1` (mixture of isomers), the growth inhibition was 41% in assay [1] (setting [7]); 99% (active) in assay [1] (setting [8]); 89.8% (active) in assay [1] (at 50.0 µM); 39% in assay [2] (setting [7]); 98% (active) in assay [2] (setting [8]); 90.8% (active) in assay [2] (at 50.0 µM). The growth inhibition is 59% in assay [3] (setting [7]); 99% (active) in assay [3] (setting [8]); 90.8% (active) in assay [3] (at 50.0 µM); 32% in assay [4] (setting [7]); 99% (active) in assay [4] (setting [8]); 90.8% (active) in assay [4] (at 50.0 µM). Also, the growth inhibition in assay [5] (setting [7]) was 70% (active); in assay [5] (setting [8]), 99% (active); in assay [5] (at 50.0 µM) it was 88.5% (active); in assay [6] (setting [7]), 50%; in assay [6] (setting [8]), 98% (active); in assay [6] (at 50.0 µM) it was 91.1% (active).
In the case of `CCOC(=O)c1cnc2ccc(C3CCCCC3)cc2c1Nc1ccc2c(c1)OCO2`, the growth inhibition in assay [1] (setting [7]) was -15%; in assay [1] (setting [8]), 91% (active); in assay [1] (at 50.0 µM) it was 11.1%; in assay [2] (setting [7]), -4%; in assay [2] (setting [8]), 95% (active); in assay [2] (at 50.0 µM), -8.35%. The growth inhibition in assay [3] (setting [7]) was -23%; in assay [3] (setting [8]), 96% (active); in assay [3] (at 50.0 µM), 5.15%; in assay [4] (setting [7]), -9%; in assay [4] (setting [8]), 92% (active); in assay [4] (at 50.0 µM), -12.8%. Also, the growth inhibition in assay [5] (setting [7]) was 3%; in assay [5] (setting [8]), 93% (active); in assay [5] (at 50.0 µM) it was -7.25%; in assay [6] (setting [7]) it was -3%; in assay [6] (setting [8]), 93% (active); in assay [6] (at 50.0 µM), 25.4%.
In the case of `CC(C)c1ccc2c(c1)CC[C@@H]1[C@](C)(CO)CCC[C@]21C`, the growth inhibition in assay [1] (setting [7]) was 4%; in assay [1] (setting [8]), 94% (active); in assay [1] (at 50.0 µM), 34.8%; in assay [2] (setting [7]), 4%; in assay [2] (setting [8]) it was 94% (active); in assay [2] (at 50.0 µM) it was 89.8% (active). In addition, the growth inhibition in assay [3] (setting [7]) was 0%; in assay [3] (setting [8]), 99% (active); in assay [3] (at 50.0 µM), 43.2%; in assay [4] (setting [7]), 2%; in assay [4] (setting [8]) it was 96% (active); in assay [4] (at 50.0 µM) it was 68.2%. In addition, the growth inhibition was -3% in assay [5] (setting [7]); 95% (active) in assay [5] (setting [8]); 89.1% (active) in assay [5] (at 50.0 µM); -16% in assay [6] (setting [7]); 95% (active) in assay [6] (setting [8]); 97.3% (active) in assay [6] (at 50.0 µM).
As to `OC(c1ccccc1)(c1ccccc1)C(F)(Cl)Cl`, the growth inhibition was 1% in assay [1] (setting [7]); 10% in assay [1] (setting [8]); 52.2% in assay [1] (at 50.0 µM); 0% in assay [2] (setting [7]); 58% in assay [2] (setting [8]); 94.8% (active) in assay [2] (at 50.0 µM). Moreover, the growth inhibition in assay [3] (setting [7]) is -4%; in assay [3] (setting [8]), 15%; in assay [3] (at 50.0 µM), 64.4%; in assay [4] (setting [7]), 1%; in assay [4] (setting [8]) it was 17%; in assay [4] (at 50.0 µM), 92.9% (active). Moreover, the growth inhibition in assay [5] (setting [7]) was -14%; in assay [5] (setting [8]) it was 9%; in assay [5] (at 50.0 µM), 98.5% (active); in assay [6] (setting [7]), -2%; in assay [6] (setting [8]), 37%; in assay [6] (at 50.0 µM) it was 39.5%.
On to `S=C(NCc1ccccc1)N/N=C/c1ccccn1`, for which the growth inhibition in assay [1] (setting [7]) is -22%; in assay [1] (setting [8]) it was 65%; in assay [1] (at 50.0 µM), 20.6%; in assay [2] (setting [7]), 9%; in assay [2] (setting [8]) it was 57%; in assay [2] (at 50.0 µM), 17.4%. The growth inhibition in assay [3] (setting [7]) is -9%; in assay [3] (setting [8]), 60%; in assay [3] (at 50.0 µM), 49.8%; in assay [4] (setting [7]), 23%; in assay [4] (setting [8]) it was 83% (active); in assay [4] (at 50.0 µM), 62%. Further, the growth inhibition was -22% in assay [5] (setting [7]); 72% (active) in assay [5] (setting [8]); 63.9% in assay [5] (at 50.0 µM); 0% in assay [6] (setting [7]); 51% in assay [6] (setting [8]); 42.7% in assay [6] (at 50.0 µM).
For `CCOC(=O)c1cnccc1CC1(C#N)c2ccccc2C=CN1C(=O)c1ccccc1` (stereo not given), the growth inhibition was 5% in assay [1] (setting [7]); 67% in assay [1] (setting [8]); 86.7% (active) in assay [1] (at 50.0 µM); -2% in assay [2] (setting [7]); 83% (active) in assay [2] (setting [8]); 83.5% (active) in assay [2] (at 50.0 µM). In addition, the growth inhibition in assay [3] (setting [7]) is 4%; in assay [3] (setting [8]), 67%; in assay [3] (at 50.0 µM) it was 93.2% (active); in assay [4] (setting [7]) it was -7%; in assay [4] (setting [8]) it was 68%; in assay [4] (at 50.0 µM), 52.2%. Further, the growth inhibition was 6% in assay [5] (setting [7]); 71% (active) in assay [5] (setting [8]); 75% (active) in assay [5] (at 50.0 µM); 3% in assay [6] (setting [7]); 67% in assay [6] (setting [8]); 89.2% (active) in assay [6] (at 50.0 µM).
Take `O=C1C=CC(=O)N1c1ccc(Br)c(Cl)c1`: the growth inhibition in assay [1] (setting [7]) was 101% (active); in assay [1] (setting [8]), 100% (active); in assay [1] (at 50.0 µM) it was 68.7%; in assay [2] (setting [7]) it was 100% (active); in assay [2] (setting [8]), 100% (active); in assay [2] (at 50.0 µM), 87.8% (active). Besides, the growth inhibition in assay [3] (setting [7]) is 21%; in assay [3] (setting [8]) it was 100% (active); in assay [3] (at 50.0 µM) it was 80.3% (active); in assay [4] (setting [7]), 46%; in assay [4] (setting [8]), 100% (active); in assay [4] (at 50.0 µM), 24.2%. Moreover, the growth inhibition was 37% in assay [5] (setting [7]); 100% (active) in assay [5] (setting [8]); 66.6% in assay [5] (at 50.0 µM); 100% (active) in assay [6] (setting [7]); 100% (active) in assay [6] (setting [8]); 63.7% in assay [6] (at 50.0 µM).
Take `O=[N+]([O-])c1ccc2c(c1)/C(=C/c1ccccc1O)c1ccccc1-2`: the growth inhibition in assay [1] (setting [7]) is 66%; in assay [1] (setting [8]), 91% (active); in assay [1] (at 50.0 µM) it was 92.7% (active); in assay [2] (setting [7]), 81% (active); in assay [2] (setting [8]), 93% (active); in assay [2] (at 50.0 µM), 90.5% (active). For the same compound, the growth inhibition in assay [3] (setting [7]) is 69%; in assay [3] (setting [8]) it was 92% (active); in assay [3] (at 50.0 µM), 88.5% (active); in assay [4] (setting [7]) it was 52%; in assay [4] (setting [8]) it was 87% (active); in assay [4] (at 50.0 µM) it was 84.3% (active). For the same compound, the growth inhibition in assay [5] (setting [7]) is 42%; in assay [5] (setting [8]), 91% (active); in assay [5] (at 50.0 µM) it was 92% (active); in assay [6] (setting [7]), 89% (active); in assay [6] (setting [8]), 91% (active); in assay [6] (at 50.0 µM), 90.2% (active).
Consider `O=C(COc1ccc(Cl)c(Cl)c1)Nc1ccc[n+](Cc2ccc(Cl)c(Cl)c2)c1`, for which the growth inhibition in assay [1] (setting [7]) was -15%; in assay [1] (setting [8]), 99% (active); in assay [1] (at 50.0 µM), 99.6% (active); in assay [2] (setting [7]) it was 1%; in assay [2] (setting [8]) it was 100% (active); in assay [2] (at 50.0 µM), 99.5% (active). The growth inhibition is 13% in assay [3] (setting [7]); 99% (active) in assay [3] (setting [8]); 99.5% (active) in assay [3] (at 50.0 µM); 2% in assay [4] (setting [7]); 99% (active) in assay [4] (setting [8]); 99.2% (active) in assay [4] (at 50.0 µM). Also, the growth inhibition in assay [5] (setting [7]) is 2%; in assay [5] (setting [8]), 99% (active); in assay [5] (at 50.0 µM), 99.3% (active); in assay [6] (setting [7]), 39%; in assay [6] (setting [8]) it was 99% (active); in assay [6] (at 50.0 µM), 98.8% (active).
In the case of `N#Cc1cccc2c1Sc1ccccc1N2`, the growth inhibition is 22% in assay [1] (setting [7]); 31% in assay [1] (setting [8]); 88.6% (active) in assay [1] (at 50.0 µM); 6% in assay [2] (setting [7]); -9% in assay [2] (setting [8]); 92.8% (active) in assay [2] (at 50.0 µM). Besides, the growth inhibition in assay [3] (setting [7]) was 1%; in assay [3] (setting [8]), 6%; in assay [3] (at 50.0 µM) it was 89.2% (active); in assay [4] (setting [7]), -5%; in assay [4] (setting [8]) it was -6%; in assay [4] (at 50.0 µM), 90.1% (active). Also, the growth inhibition was -26% in assay [5] (setting [7]); 6% in assay [5] (setting [8]); 91.3% (active) in assay [5] (at 50.0 µM); -7% in assay [6] (setting [7]); 7% in assay [6] (setting [8]); 60.5% in assay [6] (at 50.0 µM).
